HCV inhibitor = blocks hepatitis C virus | AID 651820 | Potency, µM (top dose mostly 41.8 µM), usual class: inhibitors | Huh7.5.1 HCVcc-Cre infection, luciferase reporter, 44 h | 340,000 compounds, 3.4% hits
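Infectious HCVcc-Cre (~0.5 moi) was added to cells just after compound, with cells seeded 4 h earlier at 1,000 per well. Luciferase activity after 44 h culture reported infection; substrate was incubated 15 min at room temperature before reading.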
Pf growth 48h = P. falciparum growth inhibition at 48 hours (one generation) | Potency, µM (highest dose often 28.7 µM), usual class: inhibitors | AID 504832 | 310,000 compounds, 5.9% hits | P. falciparum luciferase growth in erythrocytes, 48 h
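Read-out is firefly luciferase luminescence from an integrated reporter in P. falciparum, so falling signal marks reduced parasite growth. Infected erythrocytes were at 2% hematocrit and 0.1% parasitemia (final) in Albumax-supplemented RPMI 1640.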
AMA1 RON2 block = disrupts binding of P. falciparum AMA1 to RON2. AlphaScreen AMA1-biotinylated RON2 peptide binding. Potency, µM (top dose mostly 58.2 µM), hits mostly inhibitors. AID 720542. 360,000 compounds, 0.2% hits; further: nearly all actives have a fitted effect of over 45% in size
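AMA1 (3D7) with his tag at 25 nM final met compounds first, then biotinylated RON2 peptide at 25 nM; detection used donor plus acceptor beads, 10 µg/mL apiece, read by AlphaScreen after 30 min at room temperature.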
Pf growth 96h = P. falciparum growth inhibition at 96 hour, primary screen for plastid delayed-death inhibitors; P. falciparum luciferase reporter growth, 96 h; Potency, µM (doses to about 28.7 µM), actives largely listed as inhibitors; 320,000 compounds, 6.9% hits
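Two-generation exposure (96 h) targets delayed-death phenotype. Reporter parasites carrying integrated firefly luciferase, in red cells at 2% hematocrit and 0.05% parasitemia final, kept at 37 C, 5% CO2; luminescence loss indicates inhibition.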
Large screens that a line does not name were inactive. Sampled rows, rich in hits. Any-hit rate of the full collection: about 11%. The call rests on the fitted dose curve; in most records, active means well fitted curve in the direction sought with a large enough effect; inconclusive means small, poorly fitted or top-dose-only effect, or another doubt; inactive means no such curve, though single readings can be large; an effect the other way counts as inactive or inconclusive.

CCOc1ccc2nc(N3CCCC(C(=O)NCCCN4CCCCC4)C3)sc2c1 (stereo not given)	HCV inhibitor inconclusive
COc1ccc(CN(CCC(c2ccccc2)c2ccco2)C(=O)c2ccco2)cc1 (stereo not given)	Pf growth 96h 11.7µM
COc1ccc(NC(=O)CCC(=O)c2cccs2)cc1Cl	none
Cc1nn(C)c(C)c1/C=C/C(=O)O	none
Cc1cccc(OC(C)C(=O)Nc2cc(Cl)ccc2-n2cncn2)c1 (stereo not given)	HCV inhibitor inconclusive, Pf growth 48h 4.15µM, Pf growth 96h inconclusive
OCCN1CCN(CCCN2c3ccccc3Sc3ccc(Cl)cc32)CC1	HCV inhibitor inconclusive, Pf growth 48h 12µM, AMA1 RON2 block inconclusive, Pf growth 96h 6.6µM
CCOC(=O)N1CCN(C(=O)COc2cc(=O)n(CC)c3ccccc23)CC1	none
CCOC(=O)N1CCN(C(=O)CN(c2ccccc2)S(C)(=O)=O)CC1	none
Cc1ccc(S(=O)(=O)N2CCN(C(=O)Cc3c(F)cccc3Cl)CC2)cc1	none
C[C@H](CO)N1C[C@H](C)[C@@H](CN(C)Cc2ccc3cccnc3c2)OCc2cnnn2CCCC1=O	none (no result: HCV inhibitor, Pf growth 48h, Pf growth 96h)
Cc1ccc(OCCN2CCN(C(=O)CCC(=O)Nc3nnc(C)s3)CC2)cc1	Pf growth 96h inconclusive
COc1ccc(/C(=N/O)C(C)(C)NO)cc1	Pf growth 96h 8.3µM (no result: Pf growth 48h)
Cc1ccc(C)c(NC(=O)CSc2nnc3n2CCCCC3)c1	none
CCC(C)N(C(=O)Cn1nnc2ccccc21)C(C(=O)NCc1ccco1)c1cccc(OC)c1 (stereo not given)	Pf growth 96h 10µM
CN(C)C(=O)c1cc(Cl)ccc1Sc1cc(Cl)ccc1Cl	none (no result: Pf growth 48h)
COc1ccc(Cc2nnc(Nc3ccccc3OC)[nH]c2=O)cc1	HCV inhibitor 2.8µM, Pf growth 48h inconclusive
NC(=O)c1ccccc1NC(=O)/C=C/C(=O)O	none (no result: Pf growth 48h)
CC1CC(C)CN(C(=O)COC(=O)c2ccc([N+](=O)[O-])o2)C1 (stereo not given)	none
COc1ccc(-c2[nH]ncc2CN(C)C(C)c2ccon2)c(OC)c1 (stereo not given)	Pf growth 96h inconclusive
Cc1ccc(C)c(-c2[nH]ncc2CN2CCCC(CO)(Cc3ccccc3C)C2)c1 (stereo not given)	HCV inhibitor 13µM, Pf growth 48h inconclusive, Pf growth 96h inconclusive
O=C(NCc1ccccc1)c1cc2ccccc2oc1=O	none
FC(F)Oc1ccc(NC(=S)NCc2ccccc2)cc1Cl	HCV inhibitor 13µM (no result: Pf growth 96h)
COC(=O)c1sccc1NC(=S)N1CCN(c2cc(C)ccc2C)CC1	HCV inhibitor inconclusive, Pf growth 48h 10µM
COC1=C(Nc2ccc(C)cc2)C(=O)c2ccccc2C1=O	HCV inhibitor inconclusive, Pf growth 48h 2.33µM, AMA1 RON2 block 10µM, Pf growth 96h 1.17µM
COc1ccc(C)cc1Nc1n[n+](-c2ccccc2)c(-c2ccc(N(C)C)cc2)s1	Pf growth 48h 2.62µM, Pf growth 96h 2.08µM
C=C(c1ccc2nc(NC(=O)OC)[nH]c2c1)c1cccs1	HCV inhibitor inconclusive (no result: Pf growth 48h, Pf growth 96h)
COc1cc(-c2nc3cnccn3c2Nc2ccc(C)cc2)ccc1O	HCV inhibitor inconclusive, Pf growth 48h inconclusive (no result: Pf growth 96h)
COc1ccc(CN(C(=O)c2ccco2)c2ccccc2)cc1	none
O=C(CCCn1c(=S)[nH]c2cc3c(cc2c1=O)OCO3)N1CCN(c2ccccc2F)CC1	HCV inhibitor inconclusive, Pf growth 96h inconclusive
CCCOC1OC(=O)c2c1ccc(OC)c2OC (stereo not given)	Pf growth 96h 5.22µM
Cc1nnc2c(Oc3ccccc3)nc3ccccc3n12	none
CCN(C(=O)COC(=O)c1cccc(S(=O)(=O)NCc2ccccc2)c1)c1ccccc1	HCV inhibitor inconclusive

Assay outcomes as filed in PubChem BioAssay.
